Measurements published in the supplement of paper PMC11732987, “Enantioselective OTUD7B fragment discovery through chemoproteomics screening and high-throughput optimisation” (Communications Chemistry, 2025).

Tests used:
Test in all cases: log2 ratio of Biotin-Ahx-Ub-VS probe labelling (fragment/DMSO); higher = less target engagement (more negative = stronger competition), active = hit call of the paper (q ≤ 0.05, log2 ratio ≤ -1)
Conditions in all cases: compound concentration: 200 uM; treatment time: 3 h
OTUD6B = molecular target: T1, OTUD6B (UniProt Q8N6M0)
T1 sequence (whole entry): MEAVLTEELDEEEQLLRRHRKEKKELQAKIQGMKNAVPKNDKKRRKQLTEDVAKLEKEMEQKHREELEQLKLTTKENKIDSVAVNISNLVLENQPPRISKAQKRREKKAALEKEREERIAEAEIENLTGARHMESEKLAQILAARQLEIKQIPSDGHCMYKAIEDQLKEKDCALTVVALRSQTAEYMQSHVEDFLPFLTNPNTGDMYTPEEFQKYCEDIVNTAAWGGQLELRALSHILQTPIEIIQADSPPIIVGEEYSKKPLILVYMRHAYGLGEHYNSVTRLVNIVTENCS
Summary of the method: (§1)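 The table lists average log2 ratios of fragment over vehicle, from an unpaired t-test on global-median-normalised Spectronaut label-free quantities. Proteins with ≥2 unique peptides were used. Samples were HEK293T lysate (495 µg) treated in triplicate with fragment at 200 µM or vehicle for 3 h, then with Biotin-Ahx-Ub-VS (0.5 µM final) for 1 h, with labelled DUBs NeutrAvidin-enriched and run by diaPASEF LC-MS/MS.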

OTUD7B = molecular target: T2, OTUD7B (UniProt Q6GQQ9)
T2 sequence (whole entry): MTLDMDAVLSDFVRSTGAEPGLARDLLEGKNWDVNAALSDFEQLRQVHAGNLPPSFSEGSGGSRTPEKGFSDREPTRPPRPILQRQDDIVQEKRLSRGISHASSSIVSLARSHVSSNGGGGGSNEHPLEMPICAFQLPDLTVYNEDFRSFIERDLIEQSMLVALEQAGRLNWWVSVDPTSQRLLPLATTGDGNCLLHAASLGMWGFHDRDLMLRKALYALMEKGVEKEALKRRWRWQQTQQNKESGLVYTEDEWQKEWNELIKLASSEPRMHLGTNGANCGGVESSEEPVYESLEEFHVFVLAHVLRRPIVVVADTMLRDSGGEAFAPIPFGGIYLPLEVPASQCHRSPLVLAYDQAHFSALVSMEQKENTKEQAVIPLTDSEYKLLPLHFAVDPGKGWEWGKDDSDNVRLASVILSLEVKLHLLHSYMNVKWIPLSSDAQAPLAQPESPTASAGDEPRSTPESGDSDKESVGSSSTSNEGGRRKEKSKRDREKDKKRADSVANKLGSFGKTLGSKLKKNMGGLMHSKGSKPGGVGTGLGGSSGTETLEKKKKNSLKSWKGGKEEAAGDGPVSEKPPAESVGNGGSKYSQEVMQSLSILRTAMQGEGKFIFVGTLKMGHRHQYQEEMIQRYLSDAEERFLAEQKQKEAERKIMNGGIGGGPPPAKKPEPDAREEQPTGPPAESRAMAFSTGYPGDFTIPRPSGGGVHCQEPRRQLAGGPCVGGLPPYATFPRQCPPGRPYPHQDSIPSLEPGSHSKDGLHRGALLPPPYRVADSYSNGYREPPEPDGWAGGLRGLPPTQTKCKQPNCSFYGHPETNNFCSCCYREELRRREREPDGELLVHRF
Summary of the method: as §1

PRPF8 = PRPF8 (UniProt Q6P2Q9)
Summary of the method: as §1

PSMD7 = molecular target: T3, PSMD7 (UniProt P51665)
T3 sequence (whole entry): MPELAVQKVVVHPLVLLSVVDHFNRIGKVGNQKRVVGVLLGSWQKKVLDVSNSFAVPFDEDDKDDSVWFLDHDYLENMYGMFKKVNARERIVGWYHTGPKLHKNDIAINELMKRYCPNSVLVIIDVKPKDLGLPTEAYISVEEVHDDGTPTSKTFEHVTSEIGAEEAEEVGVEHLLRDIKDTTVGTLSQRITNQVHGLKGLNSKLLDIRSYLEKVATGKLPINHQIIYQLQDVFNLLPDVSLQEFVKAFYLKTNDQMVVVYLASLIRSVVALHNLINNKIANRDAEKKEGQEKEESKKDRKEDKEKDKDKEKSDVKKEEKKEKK
Summary of the method: as §1

UCHL1 = UCHL1 (UniProt P09936)
UCHL1, sequence (P09936 whole entry, looked up): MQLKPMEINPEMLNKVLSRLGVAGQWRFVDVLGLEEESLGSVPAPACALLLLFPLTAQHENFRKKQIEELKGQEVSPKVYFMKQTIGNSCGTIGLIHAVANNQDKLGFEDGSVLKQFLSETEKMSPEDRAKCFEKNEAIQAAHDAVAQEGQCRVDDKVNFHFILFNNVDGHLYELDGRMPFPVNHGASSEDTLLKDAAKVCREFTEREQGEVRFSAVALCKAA
Summary of the method: as §1

UCHL3 = molecular target: T4, UCHL3 (UniProt P15374)
T4 sequence (whole entry): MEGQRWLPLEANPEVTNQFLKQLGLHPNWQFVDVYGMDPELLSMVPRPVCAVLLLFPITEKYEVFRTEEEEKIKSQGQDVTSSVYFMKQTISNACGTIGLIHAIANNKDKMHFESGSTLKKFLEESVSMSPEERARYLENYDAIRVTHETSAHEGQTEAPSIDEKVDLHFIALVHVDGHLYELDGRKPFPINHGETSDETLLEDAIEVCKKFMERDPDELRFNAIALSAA
Summary of the method: as §1

UCHL5 = molecular target: T5, UCHL5 (UniProt Q9Y5K5)
T5 sequence (whole entry): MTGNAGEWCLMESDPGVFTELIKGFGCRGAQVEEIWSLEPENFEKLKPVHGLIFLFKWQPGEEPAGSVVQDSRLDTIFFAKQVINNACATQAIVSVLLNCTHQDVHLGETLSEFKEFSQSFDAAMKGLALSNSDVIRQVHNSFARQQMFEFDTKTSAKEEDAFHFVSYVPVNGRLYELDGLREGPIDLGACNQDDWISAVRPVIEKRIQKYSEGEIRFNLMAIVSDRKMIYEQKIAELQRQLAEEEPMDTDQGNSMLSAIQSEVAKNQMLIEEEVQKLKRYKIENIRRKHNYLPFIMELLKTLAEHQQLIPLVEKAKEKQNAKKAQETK
Summary of the method: as §1

USP10 = USP10 (UniProt Q14694)
USP10, sequence (Q14694 whole entry): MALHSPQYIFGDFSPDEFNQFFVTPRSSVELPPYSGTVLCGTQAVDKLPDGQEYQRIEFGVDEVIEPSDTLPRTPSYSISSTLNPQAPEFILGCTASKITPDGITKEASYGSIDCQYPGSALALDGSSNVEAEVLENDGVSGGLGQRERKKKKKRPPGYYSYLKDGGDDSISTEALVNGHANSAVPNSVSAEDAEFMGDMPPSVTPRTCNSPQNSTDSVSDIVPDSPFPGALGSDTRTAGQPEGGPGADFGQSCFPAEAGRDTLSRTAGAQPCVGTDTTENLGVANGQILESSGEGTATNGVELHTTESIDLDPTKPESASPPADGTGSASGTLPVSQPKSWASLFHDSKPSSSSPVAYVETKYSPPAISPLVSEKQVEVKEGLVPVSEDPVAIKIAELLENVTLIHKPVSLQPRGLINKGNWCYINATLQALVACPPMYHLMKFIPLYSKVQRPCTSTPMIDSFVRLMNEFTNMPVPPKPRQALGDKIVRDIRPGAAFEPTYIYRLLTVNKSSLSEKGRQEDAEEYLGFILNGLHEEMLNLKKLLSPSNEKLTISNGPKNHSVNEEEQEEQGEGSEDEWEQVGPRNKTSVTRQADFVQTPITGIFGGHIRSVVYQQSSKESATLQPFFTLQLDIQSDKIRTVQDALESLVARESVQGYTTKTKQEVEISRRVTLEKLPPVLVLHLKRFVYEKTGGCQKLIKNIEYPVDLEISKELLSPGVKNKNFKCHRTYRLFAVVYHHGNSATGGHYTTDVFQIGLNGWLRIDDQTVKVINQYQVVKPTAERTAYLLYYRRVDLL
Summary of the method: as §1

USP15 = molecular target: T6, USP15 (UniProt Q9Y4E8)
T6 sequence (whole entry): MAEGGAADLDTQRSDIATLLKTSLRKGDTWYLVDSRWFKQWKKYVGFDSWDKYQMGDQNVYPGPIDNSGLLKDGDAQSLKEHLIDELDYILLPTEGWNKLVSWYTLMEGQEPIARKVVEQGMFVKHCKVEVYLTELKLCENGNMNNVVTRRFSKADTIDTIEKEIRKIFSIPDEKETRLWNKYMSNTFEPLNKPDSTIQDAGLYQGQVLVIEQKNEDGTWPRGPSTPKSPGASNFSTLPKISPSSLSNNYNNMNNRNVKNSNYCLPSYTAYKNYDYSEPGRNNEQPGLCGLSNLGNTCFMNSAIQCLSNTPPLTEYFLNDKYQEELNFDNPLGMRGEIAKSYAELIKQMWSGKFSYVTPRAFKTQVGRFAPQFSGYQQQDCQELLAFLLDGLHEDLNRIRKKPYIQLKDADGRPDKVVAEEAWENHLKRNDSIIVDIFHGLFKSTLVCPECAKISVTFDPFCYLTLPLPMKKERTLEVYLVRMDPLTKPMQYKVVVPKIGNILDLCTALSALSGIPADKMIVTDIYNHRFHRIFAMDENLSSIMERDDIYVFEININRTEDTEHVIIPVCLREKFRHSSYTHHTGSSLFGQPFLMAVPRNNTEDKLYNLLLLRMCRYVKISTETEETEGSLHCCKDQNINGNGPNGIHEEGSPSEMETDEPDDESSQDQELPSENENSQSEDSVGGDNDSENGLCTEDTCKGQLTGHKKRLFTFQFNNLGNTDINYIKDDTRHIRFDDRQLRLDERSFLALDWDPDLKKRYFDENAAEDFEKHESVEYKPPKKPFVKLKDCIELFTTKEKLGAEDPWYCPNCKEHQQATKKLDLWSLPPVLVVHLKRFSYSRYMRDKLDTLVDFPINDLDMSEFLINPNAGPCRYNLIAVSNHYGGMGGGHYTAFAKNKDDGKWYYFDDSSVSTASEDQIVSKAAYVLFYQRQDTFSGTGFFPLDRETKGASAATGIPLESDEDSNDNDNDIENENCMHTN
Summary of the method: as §1

USP16 = USP16 (UniProt Q9Y5T5)
USP16, sequence (Q9Y5T5 whole entry, looked up): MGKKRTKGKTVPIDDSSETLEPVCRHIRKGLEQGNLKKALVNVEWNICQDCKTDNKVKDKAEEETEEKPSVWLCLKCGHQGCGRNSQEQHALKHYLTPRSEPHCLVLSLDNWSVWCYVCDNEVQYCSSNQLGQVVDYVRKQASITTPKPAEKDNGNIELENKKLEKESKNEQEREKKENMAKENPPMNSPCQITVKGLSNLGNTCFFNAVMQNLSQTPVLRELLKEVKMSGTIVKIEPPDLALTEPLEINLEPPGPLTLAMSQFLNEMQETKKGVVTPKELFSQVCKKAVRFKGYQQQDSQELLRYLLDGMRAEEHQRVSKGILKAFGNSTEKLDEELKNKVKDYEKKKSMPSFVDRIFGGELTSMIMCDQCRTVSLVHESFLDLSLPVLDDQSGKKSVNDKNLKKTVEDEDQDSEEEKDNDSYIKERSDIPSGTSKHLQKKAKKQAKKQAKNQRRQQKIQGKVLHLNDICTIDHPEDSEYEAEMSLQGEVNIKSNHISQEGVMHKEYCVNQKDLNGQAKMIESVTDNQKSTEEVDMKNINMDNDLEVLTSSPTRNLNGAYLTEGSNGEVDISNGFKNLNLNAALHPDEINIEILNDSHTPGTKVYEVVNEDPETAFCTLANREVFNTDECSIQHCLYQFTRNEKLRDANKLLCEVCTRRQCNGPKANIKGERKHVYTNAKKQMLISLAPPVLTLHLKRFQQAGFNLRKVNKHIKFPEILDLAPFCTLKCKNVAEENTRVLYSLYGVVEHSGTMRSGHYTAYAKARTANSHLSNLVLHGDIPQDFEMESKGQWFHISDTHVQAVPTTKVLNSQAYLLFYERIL
Summary of the method: as §1

Measured: log2 ratio of Biotin-Ahx-Ub-VS probe labelling

O=C(CCl)N1CCOCCC1c1ccccc1 (stereo not given)
inactive: OTUD6B -0.163 | OTUD7B -0.354 | PRPF8 -0.148 | PSMD7 0.00247 | UCHL3 0.325 | UCHL5 -0.0371 | USP10 -0.182 | USP15 0.0371 | USP16 -0.424
active: UCHL1 -1.93
